Experimental data taken from the supplement of paper PMC10849652.
Targets with a hit are over-represented here; the source holds about 7,900 in all. About 0.6% of all pairs of compound and target were hits. Unmarked numbers belong to inactive results.

Legend:
Assay in all cases: log2 fold change, soluble protein after heating vs DMSO (PISA); higher = thermal stabilisation; K562 cells, 10 uM, 30 min; active = over 0.2 and 3.5 SD of the protein, either way, in both replicates (recomputed)
[1] = compound: CS(=O)(=O)c1ccc(-c2cnc(N)c(C(=O)Nc3ccccc3)n2)cc1
Procedure, shortened: (§1)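 K562 cells at 2×10^6 cells/mL were given 10 μM compound for 30 min. Aliquots then went through 3 min of heating across 48°C-58°C, were pooled, and were extracted in PBS with 0.5% NP-40 at 4°C, and the supernatant after 21,000xg for 90 min was quantified by TMTpro 16plex LC-MS/MS with channel sums equalised. Thermal stability relative to control samples, from duplicates, is given as log2 fold change.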

crizotinib = compound: C[C@@H](Oc1cc(-c2cnn(C3CCNCC3)c2)cnc1N)c1c(Cl)ccc(F)c1Cl [crizotinib]
Procedure, shortened: as §1

[2] = compound: C[C@@H]1COCCN1C2=NC(=NC(=C2)C3(CC3)S(=O)(=O)C)C4=C5C=CNC5=CC=C4
Procedure, shortened: as §1

[3] = compound: C[C@H](C1=CC=C(C=C1)C(=O)NC2=C3C=CNC3=NC=C2)N
Procedure, shortened: as §1

duvelisib = compound: C[C@H](Nc1ncnc2nc[nH]c12)c1cc2cccc(Cl)c2c(=O)n1-c1ccccc1 [duvelisib]
Procedure, shortened: as §1

gandotinib = compound: Cc1cc(Nc2cc(CN3CCOCC3)c3nc(C)c(Cc4ccc(Cl)cc4F)n3n2)n[nH]1 [gandotinib]
Procedure, shortened: as §1

tozasertib = compound: Cc1cc(Nc2cc(N3CCN(C)CC3)nc(Sc3ccc(NC(=O)C4CC4)cc3)n2)n[nH]1 [tozasertib]
Procedure, shortened: as §1

[4] = compound: Cc1cc(SCc2sc(-c3ccc(C(F)(F)F)cc3)nc2C)ccc1OCC(=O)O
Procedure, shortened: as §1

doramapimod = compound: Cc1ccc(-n2nc(C(C)(C)C)cc2NC(=O)Nc2ccc(OCCN3CCOCC3)c3ccccc23)cc1 [doramapimod]
Procedure, shortened: as §1

ispinesib = compound: Cc1ccc(C(=O)N(CCCN)[C@@H](c2nc3cc(Cl)ccc3c(=O)n2Cc2ccccc2)C(C)C)cc1 [ispinesib]
Procedure, shortened: as §1

UniProt Q9Y6I4, sequence (Q9Y6I4 whole entry, looked up): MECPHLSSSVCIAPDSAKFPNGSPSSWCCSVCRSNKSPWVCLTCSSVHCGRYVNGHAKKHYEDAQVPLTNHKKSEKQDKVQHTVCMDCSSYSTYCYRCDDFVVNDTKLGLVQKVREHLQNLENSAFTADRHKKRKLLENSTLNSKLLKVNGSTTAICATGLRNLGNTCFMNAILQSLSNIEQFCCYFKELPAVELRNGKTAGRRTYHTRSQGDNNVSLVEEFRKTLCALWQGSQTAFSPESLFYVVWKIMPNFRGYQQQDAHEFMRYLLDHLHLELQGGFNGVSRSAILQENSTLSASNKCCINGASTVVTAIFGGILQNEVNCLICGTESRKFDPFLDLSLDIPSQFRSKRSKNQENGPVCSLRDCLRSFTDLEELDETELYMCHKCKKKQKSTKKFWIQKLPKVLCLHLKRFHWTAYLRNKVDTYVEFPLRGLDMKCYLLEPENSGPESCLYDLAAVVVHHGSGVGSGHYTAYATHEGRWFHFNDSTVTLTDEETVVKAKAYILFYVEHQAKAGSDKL
UniProt Q6ZVM7, sequence (Q6ZVM7 whole entry, looked up): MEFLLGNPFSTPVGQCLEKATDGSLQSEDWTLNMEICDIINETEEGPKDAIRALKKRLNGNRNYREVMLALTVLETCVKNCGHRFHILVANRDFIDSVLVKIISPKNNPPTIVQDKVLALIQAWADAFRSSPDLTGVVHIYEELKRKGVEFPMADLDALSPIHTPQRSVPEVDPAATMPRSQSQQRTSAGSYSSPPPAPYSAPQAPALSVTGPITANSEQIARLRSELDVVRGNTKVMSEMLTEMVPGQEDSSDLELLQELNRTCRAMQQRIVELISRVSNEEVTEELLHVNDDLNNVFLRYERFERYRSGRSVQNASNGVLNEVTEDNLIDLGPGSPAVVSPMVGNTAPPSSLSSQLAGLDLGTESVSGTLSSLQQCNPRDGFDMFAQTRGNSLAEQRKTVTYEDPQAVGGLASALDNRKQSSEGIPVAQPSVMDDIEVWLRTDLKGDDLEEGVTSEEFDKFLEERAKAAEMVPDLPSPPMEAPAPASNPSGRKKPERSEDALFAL
UniProt Q9NQ34, sequence (Q9NQ34 whole entry, looked up): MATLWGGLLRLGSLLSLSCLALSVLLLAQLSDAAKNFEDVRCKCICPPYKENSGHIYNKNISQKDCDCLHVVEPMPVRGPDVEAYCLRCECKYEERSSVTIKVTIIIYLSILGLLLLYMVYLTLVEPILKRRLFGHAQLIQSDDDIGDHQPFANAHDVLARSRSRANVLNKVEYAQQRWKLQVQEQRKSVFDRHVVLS
UniProt Q6PID6, sequence (Q6PID6 whole entry, looked up): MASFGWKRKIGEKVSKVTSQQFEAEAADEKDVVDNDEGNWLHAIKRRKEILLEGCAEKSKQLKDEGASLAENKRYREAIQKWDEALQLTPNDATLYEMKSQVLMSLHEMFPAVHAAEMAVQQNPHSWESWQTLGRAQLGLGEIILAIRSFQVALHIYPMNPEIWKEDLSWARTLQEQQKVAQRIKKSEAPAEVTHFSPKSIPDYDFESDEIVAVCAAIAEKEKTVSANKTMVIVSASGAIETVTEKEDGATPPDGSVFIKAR
UniProt Q8NEZ2, sequence (Q8NEZ2 whole entry, looked up): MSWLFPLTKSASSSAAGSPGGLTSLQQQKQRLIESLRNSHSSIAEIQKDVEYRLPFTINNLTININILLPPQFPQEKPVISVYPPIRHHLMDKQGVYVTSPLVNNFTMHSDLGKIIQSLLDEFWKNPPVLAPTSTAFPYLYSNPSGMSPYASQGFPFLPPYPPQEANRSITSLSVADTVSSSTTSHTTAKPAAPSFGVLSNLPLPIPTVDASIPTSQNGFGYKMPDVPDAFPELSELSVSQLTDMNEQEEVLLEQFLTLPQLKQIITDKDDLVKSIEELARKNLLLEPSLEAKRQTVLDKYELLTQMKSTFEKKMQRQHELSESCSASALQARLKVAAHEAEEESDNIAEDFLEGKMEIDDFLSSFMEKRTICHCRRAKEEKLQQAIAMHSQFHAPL
UniProt Q92890, sequence (Q92890 whole entry, looked up): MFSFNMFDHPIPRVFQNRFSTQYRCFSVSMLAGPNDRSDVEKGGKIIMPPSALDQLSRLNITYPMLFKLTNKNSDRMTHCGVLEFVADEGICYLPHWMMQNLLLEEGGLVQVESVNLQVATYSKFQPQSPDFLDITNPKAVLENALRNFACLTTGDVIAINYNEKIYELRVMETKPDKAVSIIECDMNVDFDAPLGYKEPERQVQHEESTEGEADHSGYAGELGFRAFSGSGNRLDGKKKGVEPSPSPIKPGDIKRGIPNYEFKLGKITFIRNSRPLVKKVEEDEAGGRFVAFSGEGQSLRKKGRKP
UniProt P49815, sequence (P49815 whole entry, looked up): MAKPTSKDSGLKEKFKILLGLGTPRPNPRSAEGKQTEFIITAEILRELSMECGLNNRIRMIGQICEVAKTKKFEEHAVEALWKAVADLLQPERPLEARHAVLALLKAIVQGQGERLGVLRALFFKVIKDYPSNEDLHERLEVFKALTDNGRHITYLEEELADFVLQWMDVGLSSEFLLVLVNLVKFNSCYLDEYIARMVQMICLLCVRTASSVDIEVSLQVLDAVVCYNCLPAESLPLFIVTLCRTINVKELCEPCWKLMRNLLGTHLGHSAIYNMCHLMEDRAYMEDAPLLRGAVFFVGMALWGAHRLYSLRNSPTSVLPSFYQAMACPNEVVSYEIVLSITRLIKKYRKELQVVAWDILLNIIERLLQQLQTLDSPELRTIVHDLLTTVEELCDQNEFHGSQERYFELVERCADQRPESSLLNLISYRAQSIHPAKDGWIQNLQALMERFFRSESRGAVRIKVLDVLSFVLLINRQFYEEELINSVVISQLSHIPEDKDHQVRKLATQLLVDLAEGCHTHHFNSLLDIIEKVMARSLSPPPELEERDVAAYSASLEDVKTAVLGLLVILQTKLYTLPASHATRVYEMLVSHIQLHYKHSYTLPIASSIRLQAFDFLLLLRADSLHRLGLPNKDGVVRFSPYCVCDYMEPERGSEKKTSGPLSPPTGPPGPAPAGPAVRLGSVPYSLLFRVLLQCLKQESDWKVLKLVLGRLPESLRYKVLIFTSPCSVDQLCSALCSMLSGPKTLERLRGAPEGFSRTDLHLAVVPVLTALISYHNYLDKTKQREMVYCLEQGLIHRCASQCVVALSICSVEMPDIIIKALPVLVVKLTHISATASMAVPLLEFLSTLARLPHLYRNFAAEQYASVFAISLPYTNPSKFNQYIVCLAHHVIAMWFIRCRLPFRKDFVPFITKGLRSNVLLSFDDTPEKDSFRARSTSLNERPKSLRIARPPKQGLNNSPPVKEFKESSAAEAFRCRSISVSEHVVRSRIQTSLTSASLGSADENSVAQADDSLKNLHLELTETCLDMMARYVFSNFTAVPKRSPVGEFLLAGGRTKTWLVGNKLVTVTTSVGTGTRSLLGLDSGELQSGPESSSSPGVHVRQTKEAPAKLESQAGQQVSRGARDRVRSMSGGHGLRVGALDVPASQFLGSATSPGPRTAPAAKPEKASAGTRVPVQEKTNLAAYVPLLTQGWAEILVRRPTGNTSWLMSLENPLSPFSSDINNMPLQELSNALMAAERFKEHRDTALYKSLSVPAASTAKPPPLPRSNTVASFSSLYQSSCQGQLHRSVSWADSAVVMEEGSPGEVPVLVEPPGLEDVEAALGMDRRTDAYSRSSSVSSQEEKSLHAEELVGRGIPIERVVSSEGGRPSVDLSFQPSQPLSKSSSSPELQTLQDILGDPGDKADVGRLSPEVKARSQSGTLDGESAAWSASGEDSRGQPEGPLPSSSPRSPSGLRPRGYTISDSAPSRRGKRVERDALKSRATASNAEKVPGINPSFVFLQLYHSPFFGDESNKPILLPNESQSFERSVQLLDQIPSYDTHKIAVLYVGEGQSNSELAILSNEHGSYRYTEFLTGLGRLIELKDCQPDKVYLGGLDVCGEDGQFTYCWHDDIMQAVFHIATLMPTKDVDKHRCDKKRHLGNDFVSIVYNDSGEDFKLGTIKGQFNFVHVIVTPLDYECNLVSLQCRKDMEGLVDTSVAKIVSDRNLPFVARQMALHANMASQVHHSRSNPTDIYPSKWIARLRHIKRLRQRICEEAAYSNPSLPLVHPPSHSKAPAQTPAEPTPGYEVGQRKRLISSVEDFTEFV
UniProt P02585, sequence (P02585 whole entry, looked up): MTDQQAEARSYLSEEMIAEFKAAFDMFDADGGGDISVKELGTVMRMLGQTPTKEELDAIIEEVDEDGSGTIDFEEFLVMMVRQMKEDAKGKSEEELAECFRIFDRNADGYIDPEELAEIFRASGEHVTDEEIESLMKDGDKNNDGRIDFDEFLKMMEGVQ
UniProt O14773, sequence (O14773 whole entry, looked up): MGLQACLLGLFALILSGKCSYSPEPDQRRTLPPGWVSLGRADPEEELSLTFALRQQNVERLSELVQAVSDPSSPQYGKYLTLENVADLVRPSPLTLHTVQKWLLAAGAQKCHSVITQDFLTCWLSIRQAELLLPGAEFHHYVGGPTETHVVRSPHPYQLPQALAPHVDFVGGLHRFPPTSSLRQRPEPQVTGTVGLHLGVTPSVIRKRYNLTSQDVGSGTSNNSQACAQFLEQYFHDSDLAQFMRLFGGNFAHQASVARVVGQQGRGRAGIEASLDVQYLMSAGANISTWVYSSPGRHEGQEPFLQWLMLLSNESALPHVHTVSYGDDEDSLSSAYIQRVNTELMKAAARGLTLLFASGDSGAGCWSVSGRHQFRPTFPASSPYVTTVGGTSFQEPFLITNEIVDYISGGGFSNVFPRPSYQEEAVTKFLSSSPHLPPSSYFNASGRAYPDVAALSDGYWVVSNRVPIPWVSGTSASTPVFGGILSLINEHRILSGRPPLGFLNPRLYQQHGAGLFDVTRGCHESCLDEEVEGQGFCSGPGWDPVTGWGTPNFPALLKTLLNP
UniProt Q629K1, sequence (Q629K1 whole entry, looked up): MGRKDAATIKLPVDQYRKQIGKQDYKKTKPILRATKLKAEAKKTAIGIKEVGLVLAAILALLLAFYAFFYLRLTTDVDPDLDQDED
UniProt P61960, sequence (P61960 whole entry, looked up): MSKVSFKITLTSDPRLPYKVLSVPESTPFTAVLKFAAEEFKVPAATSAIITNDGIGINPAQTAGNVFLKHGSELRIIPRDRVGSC

Row | Target | log2 fold change [1] | log2 fold change (crizotinib) | log2 fold change [2] | log2 fold change [3] | log2 fold change (duvelisib) | log2 fold change (gandotinib) | log2 fold change (tozasertib) | log2 fold change [4] | log2 fold change (doramapimod) | log2 fold change (ispinesib)
1 | XPNPEP1 isoform 3 (UniProt Q9NQW7) | 0.069 | -0.023 | 0.098 | -0.076 | 0.036 | -0.053 | -0.023 | 0.007 | 0.028 | -0.015
2 | TTI2 (UniProt Q6NXR4) | -0.066 | -0.155 | 0.028 | 0.121 | -0.067 | – | 0.004 | 0.142 | 0.013 | -0.204
3 | VTA1 (UniProt Q9NP79) | 0.032 | -0.049 | 0.056 | -0.019 | 0.019 | -0.127 | 0.004 | 0.057 | -0.021 | -0.014
4 | UPF3B (UniProt Q9BZI7) | 0 | 0.091 | -0.63 | 0.542 | -0.125 | 0.452 | 0.071 | 0.064 | 0.295 | -0.222
5 | UBE4B isoform 4 (UniProt O95155) | 0.016 | -0.013 | 0.012 | -0.015 | 0.012 | -0.048 | 0.035 | 0.019 | -0.048 | 0
6 | UGGT1 (UniProt Q9NYU2) | 0.013 | 0 | 0.012 | 0.009 | -0.005 | 0.005 | 0.008 | 0.016 | 0.017 | 0.012
7 | UBA52 (UniProt P62987) | -0.065 | -0.02 | -0.909 (active) | 0.364 | – | 0.44 | 0.053 | – | 0.118 | -0.165
8 | TNNC2 (UniProt P02585) | -0.004 | 0.06 | 0.04 | -0.005 | 0.072 | 0.078 | -1.1 (active) | -0.059 | -0.014 | 0.022
9 | TRIP10 isoform 2 (UniProt Q15642) | 0.132 | 0.056 | -0.007 | 0.108 | 0.001 | 0.147 | 0.101 | -0.089 | -0.035 | 0.309
10 | TMEM128 (UniProt Q5BJH2) | 0.001 | 0.234 | -0.062 | 0.025 | -0.009 | – | 0.06 | 0.016 | -0.138 | 0.021
11 | TSC2 (UniProt P49815) | -0.09 | 0.065 | -0.139 | 0.218 | – | -0.091 | -0.172 | – | 0.09 | 0.012
12 | WDR62 isoform 4 (UniProt O43379) | 0.064 | -0.137 | 0.07 | -0.064 | 0.011 | -0.204 (active) | -0.068 | -0.016 | -0.057 | -0.02
13 | VPS37A (UniProt Q8NEZ2) | 0.035 | -0.146 | 0.092 | -0.084 | 0.044 | -0.292 | 0.057 | 0.206 | -0.017 | 0
14 | VPS18 (UniProt Q9P253) | -0.008 | -0.21 | -0.013 | 0.05 | -0.035 | -0.041 | 0.009 | 0.063 | -0.014 | -0.203
15 | UFD1 isoform 1 (UniProt Q92890) | -0.029 | 0.004 | -0.032 | -0.022 | 0.043 | -0.099 | -0.027 | -0.04 | 0.007 | 0.036
16 | USP3 (UniProt Q9Y6I4) | 0.065 | -0.131 | 0.043 | -0.26 | -0.008 | -0.246 | -0.003 | 0.155 | -0.023 | -0.04

Row | Target | log2 fold change [1] | log2 fold change (crizotinib) | log2 fold change [2] | log2 fold change [3] | log2 fold change (duvelisib) | log2 fold change (gandotinib) | log2 fold change (tozasertib) | log2 fold change [4] | log2 fold change (doramapimod) | log2 fold change (ispinesib)
17 | TOM1L2 (UniProt Q6ZVM7) | 0.03 | 0.101 | 0.118 | 0.087 | 0.099 | – | – | 0.035 | 0.02 | –
18 | TRIQK (UniProt Q629K1) | 0.003 | 0.024 | 0.072 | 0.017 | 0.073 | – | -0.003 | -0.006 | 0.008 | 0.182
19 | TMEM9B (UniProt Q9NQ34) | -0.035 | -0.011 | 0.105 | 0.061 | – | -0.116 | -0.03 | – | 0.023 | -0.211
20 | TPP1 (UniProt O14773) | 0.025 | -0.371 (active) | 0.022 | -0.026 | 0.056 | 0.049 | -0.009 | -0.016 | 0.008 | -0.189
21 | TMEM179B (UniProt Q7Z7N9) | -0.005 | -0.167 | 0.101 | -0.165 | – | -0.138 | 0.032 | – | 0.071 | -0.099
22 | TRABD (UniProt Q9H4I3) | -0.041 | 0.174 | 0.097 | -0.062 | – | 0.059 | 0.009 | – | 0.025 | 0.597 (active)
23 | TRMT10A (UniProt Q8TBZ6) | 0.012 | 0.01 | 0.093 | -0.072 | 0.053 | 0 | -0.031 | 0.016 | -0.023 | 0.028
24 | WAPL isoform 3 (UniProt Q7Z5K2) | 0.052 | -0.23 | 0.18 | -0.142 | 0 | -0.199 | 0.052 | -0.006 | 0.017 | -0.026
25 | TTC33 (UniProt Q6PID6) | 0.056 | -0.399 | -0.113 | 0.146 | 0.002 | -0.192 | – | -0.06 | -0.15 | -0.095
26 | TOMM20 (UniProt Q15388) | -0.068 | -0.019 | 0.058 | -0.06 | 0.016 | 0.116 | -0.042 | -0.062 | -0.025 | -0.358 (active)
27 | TOM1L1 (UniProt O75674) | -0.001 | 0.08 | 0.184 | -0.059 | 0.102 | -0.342 (active) | -0.03 | 0.011 | -0.021 | -0.016
28 | UFM1 (UniProt P61960) | 0.021 | 0.004 | 0.178 | -0.062 | 0.146 | – | -0.056 | -0.043 | -0.037 | 0.158
29 | UBE3B (UniProt Q7Z3V4) | 0.106 | -0.133 | 0.254 | -0.108 | 0.141 | – | -0.109 | 0.021 | -0.055 | 0.178
30 | TRIM4 (UniProt Q9C037) | 0.114 | 0.045 | 0.037 | 0.061 | – | -0.023 | 0.023 | – | 0.092 | -0.033
31 | TMEM41A (UniProt Q96HV5) | -0.023 | 0.139 | 0.137 | – | -0.001 | -0.044 | -0.138 | 0 | 0.025 | 0.065
32 | TXNL4B (UniProt Q9NX01) | 0.22 | 0.309 | – | 0.008 | 0.083 | -0.024 | 0.07 | 0.054 | 0.037 | -0.017
